{
  "source": "PubChem BioAssay (NCI)",
  "note": "About 83,000 compounds went through this panel and 20% of them were active in at least one assay; those are over-represented in the sample as a whole.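 Cell lines were cultured in 96-well plates, exposed to a single compound concentration, and assessed for percent growth 48 hours later.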 Activity calls are given as the source filed them.",
  "data": [
    {"tested_on": "T-47D breast", "assay": "NCI-60 one-dose screen, 48 h (100 = growth as untreated, 0 = no growth, -100 = all killed)", "conditions": "10 µM unless noted", "method": "Growth inhibition of the T-47D human tumor cell line is measured as a screen for anti-cancer activity. Cells are grown in 96 well plates and exposed to the test compound for 48 hours. Compounds are tested at a single concentration, which is 10^-5 M for most compounds. The reported endpoint is percent growth (GI% or GIPRCNT), where numbers from 0 - 100% represent growth inhibition, and numbers from -100% - 0 represent cell death. For example, a value of 40 represents 60% growth inhibition. A value of 0 means no net growth occurred over the course of the experiment. A value of -40 indicates 40% of cells at the beginning of the experiment died by the end of the experiment. A value of -100 means all cells are dead at the end of the experiment.\nNCI-60 Human Tumor Cell Lines Screen was performed using the standard one-dose NCI protocol, which is described in more detail at https://dtp.cancer.gov/discovery_development/nci-60/default.htm.\nCompounds with GIPRCNT values below 10 were considered active. Activity score was based on GIPRCNT using the following formula: […]\nScore is 0 for GIPRCNT values of 100 or above, 50 for GIPRCNT values of 0, and 100 for GIPRCNT values of -100.", "values": [
      {"smiles": "COc1ccc(/C(C)=C(\\c2ccc(Cl)cc2)c2ccc(OCCN3CCCCC3)cc2)cc1", "growth": "48.1% (inactive)"},
      {"smiles": "N#CC1CCc2c(c(-c3ccc4nc(N)sc4c3)nc3ccc4[nH]ncc4c23)C1", "note": "(stereo not given)", "growth": "94% (inactive)"},
      {"smiles": "O=C(Cc1ccc(NC(=O)c2cccc(Cl)c2)cc1)NCc1ccccc1", "growth": "54.2% (inactive)"},
      {"smiles": "O=C(CN1CCCCCC1)Nc1nc2ccc(NCc3ccc(Cl)cc3)cc2s1", "growth": "94.7% (inactive)"},
      {"smiles": "CC1(C)NCCC[C@]2(C)[C@H]3CC[C@H]4[C@H]5[C@H](C(=O)/C=C/c6cccnc6)CCC[C@]5(CO)CC[C@@]4(C)[C@]3(C)CC[C@@H]12", "growth": "81.3% (inactive)"},
      {"smiles": "CCCCNc1nnc2n(Cc3ccccc3)c(=O)c3c4c(sc3n12)CCCC4", "growth": "43.2% (inactive)"},
      {"smiles": "CC(=O)OC(c1ccccc1)C1CCOC1=O", "note": "(stereo not given)", "growth": "106% (inactive)"},
      {"smiles": "O=C1Nc2c(C(=O)O)cccc2/C1=N/c1n[nH]c(=S)s1", "growth": "68.4% (inactive)"},
      {"smiles": "C=CCn1c(SCC(=O)Nc2ccc(/C(C)=N/O)cc2)nnc1-c1cc(-c2ccc(S(N)(=O)=O)cc2)nc2ccccc12", "growth": "27.4% (inactive)"},
      {"smiles": "Cc1ccnc(Nc2ccc([N+](=O)[O-])c(NCCN3CCOCC3)n2)c1", "growth": "83.9% (inactive)"},
      {"smiles": "O=C(Nc1ncccc1OCc1ccccc1)NC1CCCCCC1", "growth": "71% (inactive)"},
      {"smiles": "N=C(N)c1ccc(-c2ccc(-c3cc(Cl)cc(Cl)c3)s2)nc1", "growth": "84.2% (inactive)"},
      {"smiles": "S=c1[nH]c(=S)c2c(-c3ccccc3)c(-c3ccccc3)oc2[nH]1", "growth": "91.4% (inactive)"},
      {"smiles": "Cc1ccc(-c2nc(/C=C3/C(=O)Nc4ccc(F)cc43)c3ccccn23)cc1", "growth": "100% (inactive)"},
      {"smiles": "COc1cccc(/C=C/C(=O)c2cccc(Nc3nc(Nc4ccccc4)nc(Nc4ccccc4)n3)c2)c1", "growth": "53.5% (inactive)"},
      {"smiles": "CS(=O)(=O)Nc1cc(-c2ccc3ncc(C#N)c(Nc4ccc(F)c(Cl)c4)c3c2)cnc1Cl", "growth": "-13.3% (active)"},
      {"smiles": "CC1=C2[C@@H](CC1)[C@]1(C)O[C@@](c3ccccc3)(C[C@H]1OC(=O)CO)[C@H]2OC(=O)/C=C/c1ccccc1", "growth": "65.2% (inactive)"},
      {"smiles": "CCN1C(=O)N(CC)C2C1NN=c1s/c(=C\\c3ccc[nH]3)c(=O)n12", "note": "(stereo not given)", "growth": "31% (inactive)"},
      {"smiles": "O=C(NC1CC(F)C1)c1cc2cccnc2n1-c1ccc(Cl)c(Cl)c1", "note": "(stereo not given)", "growth": "82.6% (inactive)"},
      {"smiles": "CN(Cc1cc(Br)cc(Br)c1O)Cc1cc(Br)cc(Br)c1O", "growth": "42.6% (inactive)"},
      {"smiles": "Cc1ccc2c(=O)cc(C(=O)Nc3sc4c(c3C(=O)NCc3cccnc3)CCCC4)oc2c1C", "growth": "94% (inactive)"},
      {"smiles": "CCN1C(=O)N(CC)C2Nn3c(s/c(=C\\c4ccccc4Br)c3=O)=NC21", "note": "(stereo not given)", "growth": "62.1% (inactive)"},
      {"smiles": "O=C1/C(=C2\\SC(=S)N(C3CC3)C2=O)SC(=S)N1C1CC1", "growth": "94.6% (inactive)"},
      {"smiles": "COc1cc(-c2nc3c(ncc4ccc(=O)n(-c5ccccc5)c43)s2)cc(OC)c1OC", "growth": "37.9% (inactive)"},
      {"smiles": "O=C(Oc1ccc(CCl)cc1)c1ccccc1", "growth": "-35.1% (active)"},
      {"smiles": "CCN1CCN(c2cc(C)nc(N(CCNc3ccnc4cc(Cl)ccc34)Cc3ccc4c(c3)OCO4)n2)CC1", "growth": "-62.1% (active)"},
      {"smiles": "Cc1cccc(N2CCC(=O)NC2=S)c1", "growth": "105% (inactive)"},
      {"smiles": "COc1ccc(-c2nc(/C=C3\\C(=O)N(C)c4ccccc43)c3ccccn23)cc1", "growth": "76% (inactive)"},
      {"smiles": "CCn1c(-c2cc3c([nH]c4ccccc43)c(-c3cccc(O)c3)n2)n[nH]c1=S", "growth": "11.7% (inactive)"},
      {"smiles": "Cc1ccc(-c2nc(N3CCNCC3)c3oc(-c4ccc(C)cc4)nc3n2)cc1", "growth": "37.3% (inactive)"},
      {"smiles": "C=C(c1ccc(OC)c(/C=C/C(=O)c2ccc3c(c2)OCO3)c1)c1cc(OC)c(OC)c(OC)c1", "growth": "8.67% (active)"},
      {"smiles": "Oc1c(CN2CCC(N3CCCCC3)CC2)cc(Cc2cc(CN3CCC(N4CCCCC4)CC3)c(O)c3ncccc23)c2cccnc12", "growth": "7.31% (active)"},
      {"smiles": "C/C(=N\\O)[C@@H]1CC[C@]2(CO)CC[C@]3(C)[C@H](CC[C@@H]4[C@@]5(C)CCCNC(C)(C)[C@@H]5CC[C@]43C)[C@@H]12", "growth": "72.5% (inactive)"},
      {"smiles": "CN(CCC(=O)c1ccccc1)CCC(=O)c1ccccc1", "growth": "113% (inactive)"},
      {"smiles": "COc1ccc(-c2nc(-c3cn(C)c4ncccc34)cs2)cc1", "growth": "-6.67% [100 µM] (active)"},
      {"smiles": "CN1CCN(Cc2ccc(NC(=O)c3cncc(C#Cc4cnc(N)c5ccc(F)cc45)c3)cc2C(F)(F)F)CC1", "growth": "43.5% (inactive)"},
      {"smiles": "Cc1cc(Nc2ccc(C(=O)N3CCCC3)cc2)nc(NCCCNc2ccnc3cc(Cl)ccc23)n1", "growth": "77.8% (inactive)"},
      {"smiles": "Cc1cccc[n+]1C1c2ccccc2-c2ccccc21", "growth": "60.8% (inactive)"},
      {"smiles": "Cc1ccc(N2C(=O)CCC2=O)cc1", "growth": "105% (inactive)"},
      {"smiles": "O=C1c2ccccc2C(=O)c2c1cc1c(c2[N+](=O)[O-])OCO1", "growth": "4.66% (active)"}
    ]}
  ]
}
